Most compounds without a hit are left out; they make up all but 15% or so of the library.
Pf growth 48h: Primary qHTS for delayed death inhibitors of the malarial parasite plastid, 48 hour incubation; P. falciparum luciferase growth in erythrocytes, 48 h; Potency, µM (highest dose often 28.7 µM), inactives show at the highest dose activity change, negative = inhibition, usual class: inhibitors; actives 5.9% (n = 310,000); AID 504832, 2011; further: potency means the concentration at half of the fitted maximal effect; on the % scale 0 is the no-effect control and ±100 the full control effect
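Luciferase-expressing P. falciparum in infected erythrocytes (2% hematocrit, 0.1% parasitemia final) in RPMI 1640/0.5% Albumax were exposed to compound for 48 hours at 37 C, 5% CO2; growth read as luminescence.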
HCMV antiviral: qHTS Assay for inhibitors of the human cytomegalovirus (HCMV). activity change, negative = inhibition, % at 57.5 µM. actives 4.5% (n = 410,000). AID 1259415, 2018. HFF cells, HCMV-luciferase reporter, 72 h; active compounds read low; in the data active means activity change below about -60%; inconclusive means no clear call, values can overlap the other calls; inactive means above about -39%; further: on the % scale 0 is the no-effect control and ±100 the full control effect
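Screen run at 2 compound doses on HFFs infected with reporter HCMV, MOI 1 PFU/cell. Luciferase activity from cell lysates at 72 h post infection gave inhibition relative to buffer-only and Salinomycin wells.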
HCV inhibitor: qHTS Assay for Inhibitors of Hepatitis C Virus (HCV); Huh7.5.1 HCVcc-Cre infection, luciferase reporter, 44 h; Potency, µM (top dose mostly 41.8 µM), without a hit: at the top dose activity change, negative = inhibition, hits mostly inhibitors; AID 651820, 2012; actives 3.4% (n = 340,000); further: potency means the concentration at half of the fitted maximal effect; on the % scale 0 is the no-effect control and ±100 the full control effect
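After 44 h co-culture of compound, cells and HCVcc-Cre (~0.5 moi), substrate is added for 15 min at room temperature and luciferase measured over 15 sec. Cells were seeded at 1,000/well and pre-cultured 4 h.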
SARS PLpro yeast: qHTS of Yeast-based Assay for SARS-CoV PLP; S. cerevisiae expressing SARS-CoV PLpro, growth rescue; Potency, µM (top dose mostly 32.9 µM), for the others: at the highest dose activity, positive = growth rescue, most hits filed as activators; actives 0.19% (n = 330,000); AID 485353, 2010; calls by dose curve; further: potency means the concentration at half of the fitted maximal effect; 0% is about no effect; nearly all actives have a fitted effect of over 55% in size
Pf growth 96h: Primary qHTS for delayed death inhibitors of the malarial parasite plastid, 96 hour incubation | P. falciparum luciferase reporter growth, 96 h | Potency, µM (highest dose often 28.7 µM), for the others: at the highest dose activity change, negative = inhibition, usual class: inhibitors | actives 6.9% (n = 320,000); further: potency means the concentration at half of the fitted maximal effect; on the % scale 0 is the no-effect control and ±100 the full control effect
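Two-generation exposure (96 h) targets delayed-death phenotype. Reporter parasites carrying integrated firefly luciferase, in red cells at 2% hematocrit and 0.05% parasitemia final, kept at 37 C, 5% CO2; luminescence loss indicates inhibition.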
Sm TGR block: qHTS Assay for the Inhibitors of Schistosoma Mansoni Peroxiredoxins. actives 3% (n = 360,000). Potency, µM (doses to about 114 µM), inactives show top-dose activity change, negative = inhibition, most hits filed as inhibitors. Schistosoma mansoni thioredoxin glutathione reductase (TGR), Q962Y6. purified TGR, DTNB reduction, TNB absorbance 405 nm. AID 485364, 2010; further: potency means the concentration at half of the fitted maximal effect; on the % scale 0 is the no-effect control and ±100 the full control effect; nearly all actives have a fitted effect of over 60% in size
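First, TGR (20 nM dispensed) and NADPH were mixed with compound. Second, a 15 min room-temperature incubation followed. Third, further NADPH and then DTNB were added to start the reaction. Finally, TNB absorbance was monitored kinetically.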
* marks the source's active call; other numbers are inactive results; i = inactive; ? = inconclusive; . = not tested or not shown; [ ] = remark or other dose. Unless noted, the call rests on the fitted dose curve; in most records, active means well fitted curve in the direction sought with a large enough effect; inconclusive means small, poorly fitted or top-dose-only effect, or another doubt; inactive means no such curve, though single readings can be large; an effect the other way counts as inactive or inconclusive.

SMILES	Pf growth 48h	HCMV antiviral	HCV inhibitor	SARS PLpro yeast	Pf growth 96h	Sm TGR block
CCOc1ccccc1NC(=O)Cn1cc(C(=O)c2ccc(Cl)cc2)c(=O)c2ccc(C)nc21	.	8.5	.	.	.	4.6%
COc1ccc(N=C2NN=C(c3ccc4c(c3)OCCO4)CS2)cc1	.	4.9	?	-2.1%	-84.3%	-11.1%
Cc1ccc(-c2cc(C(=O)N/N=C/c3c(C)nn(-c4ccccc4)c3C)n[nH]2)s1	?	-91.9*	8.91µM*	-4.3%	59.8%	-8.6%
COc1ccc(N(C(=O)c2cccnc2)S(=O)(=O)c2ccc(Cl)cc2)cc1	2.1%	30.5	?	?	5.22µM*	?
COc1cccc(N2CCN(S(=O)(=O)c3cn(C)c(C)n3)CC2)c1	.	9.9	.	.	.	9.8%
COC(=O)c1ccc(S(=O)(=O)NCCSc2nnc3c4ccccc4n(C)c3n2)cc1	?	15.7	10µM*	-4.6%	-2.2%	3.1%
N#Cc1ccccc1S(=O)(=O)N1CCN(C(=O)CN2C(=O)NC3(CCCC3)C2=O)CC1	-11.7%	-18.7	2.6%	-2.1%	2.0%	-3.1%
Cc1nc([N+](=O)[O-])c(C(=O)OCc2cccc(Br)c2)n1C	2.3%	6.4	-27.6%	-4.9%	7.38µM*	3.1%
Cc1ccc(NC(=S)NCc2ccccc2)cc1[N+](=O)[O-]	2.1%	-95.9*	-23.4%	-44.2%	?	-15.3%
C[C@H](c1ccccc1)N1C[C@H](COCc2ccccc2)Oc2cc(N3CCC[C@H]3C(N)=O)ccc2S1(=O)=O	.	-12.6	.	.	.	.
Cc1cc(C)nc(SCC(=O)Nc2ccc(S(=O)(=O)NC(C)(C)C)cc2)n1	.	?	11.2µM*	15.0%[6.58 µM]	20.0%	-6.8%
Cc1ccc(NC(=O)c2ccco2)c(NC(=O)c2cccs2)c1	4.5%	14.6	11.2µM*	0.8%	.	-11.0%
Cc1cccc(N(Cc2ccccc2F)S(C)(=O)=O)c1	-18.5%	35.2	0.6%	-2.0%	9.28µM*	25.7%
c1ccc(CCCNCCCn2cnc3c(OCc4ccccc4)ncnc32)cc1	.	-17.9	-35.3%	.	.	.
COc1ccc(NC(=O)NNC(=O)C(C)Oc2ccc3ccccc3c2)cc1 (stereo not given)	-2.6%	-10.5	-22.6%	-1.0%	-17.7%	9.2%
COc1cc(C(=O)NCC2CCCN2S(=O)(=O)c2cccs2)cc(OC)c1OC (stereo not given)	11.7µM*	29.0	2.3%	-1.9%	?	-10.8%
O=C(CC1(O)C(=O)Nc2ccccc21)c1ccc(-n2cccc2)cc1 (stereo not given)	-16.1%	38.6	-2.2%	-2.7%	?	50.1µM*
COc1cccc(S(=O)(=O)NCc2ccc(C(=O)N3CCN(Cc4ccccc4)CC3)cc2)c1	-18.4%	-26.7	10µM*	-5.8%	?	0.0%
Brc1nnc2n1-c1ccccc1Sc1ccccc1-2	11.7µM*	-8.6	15.7%	22.0%	8.28µM*	-31.9%
CC1(C(=O)Nc2ccc3c(c2)OCCO3)CN(S(C)(=O)=O)CC(=O)N1CCc1ccccc1F (stereo not given)	.	13.1	.	.	.	.
CC(C)c1cc(Cn2c3ccccc3c(=O)n2C(C)Cn2cc(CCCC#N)nn2)on1 (stereo not given)	.	14.5	.	.	.	.
COc1ccccc1N1CCN(CCCN=C2CC(=O)N(C)C(=O)N2C)CC1	.	-5.7	-17.9%	-6.9%	.	.
COc1cc(OC)c(NC(=O)c2ccc3c(SCC(=O)O)c4c(nc3c2)CCCC4)cc1Cl	5.22µM*	?	-28.6%	-0.2%	226.2%	-5.7%
CCc1nc2c(OCCn3cccc3)cccn2c1N(C)C(=O)c1ccco1	.	33.3	.	.	.	.
CN(CC(=O)NCCc1ccccc1)S(=O)(=O)c1cccc2nsnc12	-13.7%	-18.8	?	14.7%	8.28µM*	-0.2%

Compound activity (PubChem BioAssay)
